Source: PubChem BioAssay AID1494158 (National Center for Advancing Translational Sciences (NCATS), 2020)
Inconclusive results are not listed. Active and inactive are the calls of the source. Calls follow the shape of the full dose curve.

Assay: VSV-G qHTS counterscreen for inhibitors of SARS-S pseudo-typed particle cell entry
Details: VSV-G pseudotyped particle entry counterscreen, luciferase; series mostly up to 57.1 µM

Row | Structure (SMILES) | Potency
1 | Cc1cn([C@H]2C[C@H](N=[N+]=[N-])[C@@H](CO)O2)c(=O)[nH]c1=O | 3.41 µM (active)
2 | C[C@]12CC[C@H](O)C[C@H]1CCC1C2CC[C@]2(C)[C@@H](c3ccc(=O)oc3)C[C@H]3O[C@]132 (stereo partly drawn) | 9.61 µM (active)
3 | COc1cccc2c1C(=O)c1c(O)c3c(c(O)c1C2=O)C[C@@](O)(C(=O)CO)CC3OC1CC(N2CCOC(OC)C2)C(O)C(C)O1 (stereo partly drawn) | 0.108 µM (active)
4 | CC(=O)Oc1ccccc1C(=O)Nc1ncc([N+](=O)[O-])s1 | 6.81 µM (active)
5 | Cc1cc(C(C#N)c2ccc(Cl)cc2)c(Cl)cc1NC(=O)c1cc(I)cc(I)c1O (stereo not drawn) | 30.4 µM (active)
6 | COc1cc2nccc(Oc3ccc(NC(=O)NC4CC4)c(Cl)c3)c2cc1C(N)=O | 17.1 µM (active)
7 | Cc1cc(-n2c(=O)[nH]c(=O)n(C)c2=O)ccc1Oc1ccc(S(=O)(=O)C(F)(F)F)cc1 | 19.2 µM (active)
8 | O=C(Nc1ccc([N+](=O)[O-])cc1Cl)c1cc(Cl)ccc1O | 0.482 µM (active)
9 | O=C(Nc1ccc(Cl)cc1)Nc1ccc(Cl)c(C(F)(F)F)c1 | 9.61 µM (active)
10 | CC(=O)N1CCN(c2ccc(OC[C@H]3CO[C@](Cn4ccnc4)(c4ccc(Cl)cc4Cl)O3)cc2)CC1 | 19.2 µM (active)
11 | CCCCN=C(N)N=C(N)N | inactive
12 | CC(C)(C)C(=O)OCOP(=O)(COCCn1cnc2c(N)ncnc21)OCOC(=O)C(C)(C)C | 0.0681 µM (active)
13 | CC(=O)[C@]1(O)Cc2c(O)c3c(c(O)c2[C@@H](O[C@H]2C[C@H](N)[C@H](O)[C@H](C)O2)C1)C(=O)c1ccccc1C3=O | 4.82 µM (active)
